Measurements reported in PubChem BioAssay (Tox21).
Results filed as inconclusive are left out. The source made the active and inactive calls. Unless noted, calls come from the whole dose curve; as a rule, active = well fitted curve in the direction sought with a large enough effect in the repeat runs; inconclusive = weak or mixed curves; inactive = no such curve, though single readings can be large; an effect the other way counts as inactive or inconclusive.

Key:
[1] = qHTS assay to identify small molecule antagonists of the estrogen receptor alpha (ER-alpha) signaling pathway using the BG1 cell line in the presence of 0.1 nM 17-beta-estradiol - cell viability counter screen (AID 1259241); note: nearly all actives have a fitted effect of over 40% in size
Summary of the method: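 CellTiter-Fluor read (30 min, 37C) on ER-alpha/ERE-luc VM7Luc4E2 cells; 22 hr compound treatment; agonist 0.1 nM E2 final; same-well multiplex.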

[2] = biological target: Estrogen receptor (Homo sapiens) (UniProt P03372); assay: qHTS assay to identify small molecule antagonists of the estrogen receptor alpha (ER-alpha) signaling pathway using the BG1 cell line in the presence of 0.1 nM 17-beta-estradiol (AID 1259244); note: nearly all actives have a fitted effect of over 50% in size
Summary of the method: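 VM7Luc4E2 cells (endogenous full-length ER-alpha, stable 4xERE-luciferase) were grown 5 days in phenol red-free medium with charcoal-stripped FBS, then exposed 22 h at 37C to compounds plus 0.1 nM (final) 17beta-estradiol; ONE-Glo luminescence read-out.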

[3] = qHTS assay to identify small molecule phospholipidosis (PLD) inducers (AID 1259344; active = well fitted curve in the direction sought with a large enough effect; an effect the other way counts as inactive or inconclusive)
Summary of the method: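 Fluorescent phospholipid staining (LipidTOX Red) measured by automated microscopy in fixed HepG2 cells after 24 h treatment; nuclei counterstained with Hoechst 33342; amiodarone as reference inducer.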

[4] = qHTS assay to identify small molecule HDAC inhibitors (AID 1259364); note: top concentration of the series differs between compounds; nearly all actives have a fitted effect of over 45% in size
Summary of the method: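 Wild-type HCT-116 cells were plated overnight, exposed to compounds for 2 h at 37 °C, then given HDAC-Glo class I/II luminogenic reagent for 30 min at room temperature before luminescence was read.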

[5] = qHTS assay to identify small molecule agonists of the sonic hedgehog signaling (Shh) pathway - cell viability counter screen (AID 1259366); note: nearly all actives have a fitted effect of over 50% in size
Summary of the method: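 Fluorescence from CellTiter-Fluor reports live cells in this counter screen. NIH/3T3-derived Gli1-Luc reporter cells receive test compounds for 24hr at 37C; reagent goes in at 23hr.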

[6] = qHTS assay to identify small molecule antagonists of the sonic hedgehog signaling (Shh) pathway - cell viability counter screen (AID 1259367); note: nearly all actives have a fitted effect of over 55% in size
Summary of the method: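 Using CellTiter-Fluor, viability of Gli1-Luc reporter 3T3 cells is read by fluorescence in the wells used for the Shh luciferase assay. Treatment lasts 23 hr with conditioned medium, then reagent 1 hr at 37C.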

[7] = qHTS assay to identify small molecule agonists of the sonic hedgehog signaling (Shh) pathway (AID 1259368; calls by dose curve; note: series mostly up to about 92 µM; nearly all actives have a fitted effect of over 15% in size)
Summary of the method: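 NIH/3T3-derived 3T3Gli1-Luc cells carrying a stably integrated Gli1 response element–firefly luciferase reporter were plated, left 4 hr at 37 C, then given compounds in DMSO for 24 hr. Luminescence was read 30 min after adding luciferase reagent.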

[8] = qHTS assay to identify small molecule antagonists of the sonic hedgehog signaling (Shh) pathway (AID 1259369; calls by dose curve; note: nearly all actives have a fitted effect of over 45% in size)
Summary of the method: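 NIH/3T3-derived 3T3Gli1-Luc cells with stably integrated Gli1-Luc reporter were preincubated 4hr at 37 C, then given compounds in DMSO plus Shh conditioned medium and incubated 24hr. Firefly luciferase luminescence read after 30min reagent at room temperature.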

[9] = biological target: Estrogen receptor beta (Homo sapiens) (UniProt Q92731); assay: qHTS assay to identify small molecule agonists of the estrogen receptor beta (ER-beta) signaling pathway (AID 1259377; active = well fitted activation curve with a large enough effect in the signal ratio in the repeat runs, not every such curve was filed as active; the % refers to the signal ratio)
Summary of the method: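 Screening used GripTite ER-beta-UAS-bla cells held in 2% charcoal-stripped FBS medium. After overnight (16 hr) compound incubation at 37C, beta-lactamase activity was detected with a FRET substrate by fluorescence.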

[10] = biological target: Estrogen receptor beta (Homo sapiens) (UniProt Q92731); assay: qHTS assay to identify small molecule antagonists of the estrogen receptor beta (ER-beta) signaling pathway (AID 1259378; active = well fitted inhibition curve with a large enough effect in the signal ratio in the repeat runs, not every such curve was filed as active; the % refers to the signal ratio)
Summary of the method: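 Antagonist mode: compounds added to beta-lactamase reporter HEK293T ER-beta-UAS cells stimulated with E2 (1nM final), 16 hr at 37C. LiveBLAzer B/G FRET substrate, 2 hours room temperature, fluorescence read-out.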

[11] = qHTS assay to identify small molecule agonists of the androgen receptor (AR) signaling pathway in the presence of an antagonist - cell viability counter screen (AID 1259379); note: series mostly up to about 92 µM; nearly all actives have a fitted effect of over 25% in size
Summary of the method: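 MDA-kb2 human breast carcinoma cells (stable MMTV-luciferase, AR/GR responsive) were seeded 3,000 cells/well, pre-incubated 5 hr at 37C without CO2, then given 3.0uM nilutamide and compounds at 15 concentrations for 16 hr. Viability was read by CellTiter-Fluor fluorescence.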

[12] = qHTS assay to identify small molecule agonists of the estrogen receptor beta (ER-beta) signaling pathway - cell viability counter screen (AID 1259380); note: nearly all actives have a fitted effect of over 30% in size
Summary of the method: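 ER-beta-UAS-bla HEK293T cells in medium with 2% charcoal-stripped FBS were preincubated 6 hr at 37C, dosed with compound in DMSO for 16 hr, then after the bla read, CellTiter-Glo was added for 30 min at room temperature; luminescence recorded.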

[13] = qHTS assay to identify small molecule antagonists of the estrogen receptor beta (ER-beta) signaling pathway - cell viability counter screen (AID 1259382);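 note: HEK293T cells carrying ER-beta-UAS-bla reporter stimulated with estradiol; series mostly up to about 92 µM; nearly all actives have a fitted effect of over 55% in size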
Summary of the method: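 ER-beta-UAS-bla HEK293T cells (2,000/well, 2% charcoal-stripped FBS) were pre-incubated 6 hr at 37C, then given compound plus 1nM final 17-beta-estradiol for 16 hr. Viability was read in the same wells by CellTiter-Glo luminescence after 30 min at room temperature.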

[14] = biological target: Estrogen receptor (Homo sapiens) (UniProt P03372); assay: qHTS assay to identify small molecule agonists of the estrogen receptor alpha (ER-alpha) signaling pathway in the presence of an antagonist (AID 1259383; calls by dose curve; note: top concentration of the series differs between compounds; nearly all actives have a fitted effect of over 15% in size)
Summary of the method: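 VM7Luc4E2 cells (endogenous full-length ER-alpha, 4×ERE-luciferase) were precultured 5 days in phenol red-free medium with 10% charcoal-stripped FBS, given 10.0nM ICI-182,780 (final), then treated with compounds at 15 concentrations for 22hr at 37C; luminescence read with ONE-Glo.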

[15] = qHTS assay to identify small molecule agonists or antagonists of the thyroid stimulating hormone receptor (TSHR) signaling pathway - wild type cell line counter screen (AID 1259384; calls by dose curve)
Summary of the method: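 Counter screen in untransfected Hek293: compounds (15-point titration, triplicate) plus phosphodiesterase inhibitor Ro20-1724 added after 18 h plating; 30 min RT. Intracellular cAMP via competitive d2/cryptate immunoassay, 1 h incubation.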

[16] = biological target: Androgen receptor (Homo sapiens) (UniProt P10275); assay: qHTS assay to identify small molecule antagonists of the androgen receptor (AR) signaling pathway using the MDA cell line in the presence of 0.5 nM R1881 (AID 1259243); note: nearly all actives have a fitted effect of over 50% in size
Summary of the method: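 MDA-kb2 human breast carcinoma cells carrying an MMTV-luciferase reporter (AR- and GR-responsive) were plated, rested 5 hr at 37C, dosed with compounds, then stimulated with 0.5 nM R1881 (final) for 16 hr; luminescence was read after ONE-Glo.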

[17] = qHTS assay to identify small molecule HDAC inhibitors - cell viability counter screen (AID 1259365); note: series mostly up to about 92 µM; nearly all actives have a fitted effect of over 50% in size
Summary of the method: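 To flag cytotoxic hits, 1,500 wild-type HCT-116 cells per well, plated the day before, receive test compounds for 2hr at 37 C before CellTiter-Glo reagent and a luminescence read.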

[18] = biological target: Androgen receptor (Homo sapiens) (UniProt P10275); assay: qHTS assay to identify small molecule agonists of the androgen receptor (AR) signaling pathway in the presence of an antagonist (AID 1259381; calls by dose curve; note: nearly all actives have a fitted effect of over 15% in size)
Summary of the method: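 MDA-kb2 human breast carcinoma cells carrying an MMTV-luciferase reporter (AR- and GR-responsive) were treated with compounds at 15 concentrations plus 3.0uM final nilutamide for 16hr at 37C without CO2; luminescence was read after ONE-Glo addition.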

[19] = biological target: Thyrotropin receptor (Homo sapiens) (UniProt P16473); assay: qHTS assay to identify small molecule antagonists of the thyroid stimulating hormone receptor (TSHR) signaling pathway (AID 1259385; calls by dose curve; note: nearly all actives have a fitted effect of over 20% in size)
Summary of the method: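 Antagonist mode: compound-treated TSHR-expressing HEK293 cells were stimulated with 1.5 ng/mL TSH (final) in presence of Ro20-1724 for 30 min at RT. HTRF cAMP detection after 1 h; each compound tested at 15 concentrations, triplicate.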

[20] = qHTS assay to identify small molecule antagonists of the androgen receptor (AR) signaling pathway using the MDA cell line in the presence of 0.5 nM R1881 - cell viability counter screen (AID 1259242); note: nearly all actives have a fitted effect of over 45% in size
Summary of the method: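 MDA-kb2 cells (human breast carcinoma, stably carrying MMTV-luciferase reporter) were exposed to compounds with 0.5 nM R1881 (final) for 16 hr at 37C, 0% CO2; viability then read as live-cell protease fluorescence (CellTiter-Fluor, 30 min) in the same wells.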
% is set by controls: 0 for no effect and ±100 for the full control effect.

Chain of Estrogen receptor (Homo sapiens) (P03372 whole entry, looked up): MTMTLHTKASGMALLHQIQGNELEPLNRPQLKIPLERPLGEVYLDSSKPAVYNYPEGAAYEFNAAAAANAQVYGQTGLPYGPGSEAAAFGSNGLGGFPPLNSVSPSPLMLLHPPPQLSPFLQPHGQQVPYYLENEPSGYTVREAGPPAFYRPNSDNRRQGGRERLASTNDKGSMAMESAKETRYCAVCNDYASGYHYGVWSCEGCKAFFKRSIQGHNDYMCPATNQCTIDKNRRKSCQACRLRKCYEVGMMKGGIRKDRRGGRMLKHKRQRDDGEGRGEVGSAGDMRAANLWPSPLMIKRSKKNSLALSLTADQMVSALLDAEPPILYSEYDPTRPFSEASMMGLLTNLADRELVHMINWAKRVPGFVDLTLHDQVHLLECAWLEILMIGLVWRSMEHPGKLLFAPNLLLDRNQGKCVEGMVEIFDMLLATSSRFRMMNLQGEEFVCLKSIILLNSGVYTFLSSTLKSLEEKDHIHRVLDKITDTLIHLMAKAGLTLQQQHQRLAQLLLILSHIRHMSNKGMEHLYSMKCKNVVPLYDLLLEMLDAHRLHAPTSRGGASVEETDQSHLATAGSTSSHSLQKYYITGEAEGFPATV
Chain of Thyrotropin receptor (Homo sapiens) (P16473 whole entry, looked up): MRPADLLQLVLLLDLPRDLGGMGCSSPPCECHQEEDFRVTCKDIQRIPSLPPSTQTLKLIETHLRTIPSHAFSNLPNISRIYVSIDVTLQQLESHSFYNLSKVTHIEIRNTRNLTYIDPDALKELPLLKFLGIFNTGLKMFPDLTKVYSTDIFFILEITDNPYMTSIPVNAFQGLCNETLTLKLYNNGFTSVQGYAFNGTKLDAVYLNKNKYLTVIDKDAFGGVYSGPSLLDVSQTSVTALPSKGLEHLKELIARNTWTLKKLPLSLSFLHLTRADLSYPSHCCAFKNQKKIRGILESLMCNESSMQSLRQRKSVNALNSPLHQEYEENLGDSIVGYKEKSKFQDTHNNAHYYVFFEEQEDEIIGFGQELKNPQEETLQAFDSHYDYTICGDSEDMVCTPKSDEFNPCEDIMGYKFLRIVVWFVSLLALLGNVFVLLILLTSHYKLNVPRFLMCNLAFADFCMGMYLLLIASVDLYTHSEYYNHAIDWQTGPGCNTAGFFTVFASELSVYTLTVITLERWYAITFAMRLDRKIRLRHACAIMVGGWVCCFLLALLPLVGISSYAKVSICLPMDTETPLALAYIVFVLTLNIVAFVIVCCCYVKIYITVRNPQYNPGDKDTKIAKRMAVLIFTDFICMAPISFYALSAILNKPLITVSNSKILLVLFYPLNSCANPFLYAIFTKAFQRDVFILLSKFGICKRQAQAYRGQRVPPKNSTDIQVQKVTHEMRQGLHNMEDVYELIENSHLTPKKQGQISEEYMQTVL
Chain of Androgen receptor (Homo sapiens) (P10275 whole entry, looked up): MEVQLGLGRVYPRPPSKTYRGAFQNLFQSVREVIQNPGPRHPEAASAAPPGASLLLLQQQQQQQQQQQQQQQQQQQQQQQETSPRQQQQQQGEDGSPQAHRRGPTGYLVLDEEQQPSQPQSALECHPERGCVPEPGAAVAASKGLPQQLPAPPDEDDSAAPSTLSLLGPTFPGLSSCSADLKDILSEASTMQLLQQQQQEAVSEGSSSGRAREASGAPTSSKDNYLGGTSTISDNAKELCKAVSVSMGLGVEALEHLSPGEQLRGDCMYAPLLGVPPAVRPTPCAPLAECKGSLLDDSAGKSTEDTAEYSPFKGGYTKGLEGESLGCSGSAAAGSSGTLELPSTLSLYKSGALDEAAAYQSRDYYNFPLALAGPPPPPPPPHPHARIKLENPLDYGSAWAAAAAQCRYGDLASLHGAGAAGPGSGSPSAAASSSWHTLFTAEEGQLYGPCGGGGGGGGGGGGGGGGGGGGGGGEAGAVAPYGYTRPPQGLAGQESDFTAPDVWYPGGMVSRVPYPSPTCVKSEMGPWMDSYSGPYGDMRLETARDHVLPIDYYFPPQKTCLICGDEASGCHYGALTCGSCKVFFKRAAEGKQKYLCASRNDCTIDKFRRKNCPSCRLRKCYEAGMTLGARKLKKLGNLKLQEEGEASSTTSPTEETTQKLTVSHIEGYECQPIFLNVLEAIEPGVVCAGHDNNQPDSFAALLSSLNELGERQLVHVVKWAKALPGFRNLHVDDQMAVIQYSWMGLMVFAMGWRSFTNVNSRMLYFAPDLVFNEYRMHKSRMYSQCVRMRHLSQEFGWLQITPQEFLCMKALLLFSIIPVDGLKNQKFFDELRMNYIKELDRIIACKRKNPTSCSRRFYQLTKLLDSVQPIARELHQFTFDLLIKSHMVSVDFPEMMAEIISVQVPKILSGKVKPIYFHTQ
Chain of Estrogen receptor beta (Homo sapiens) (Q92731 whole entry, looked up): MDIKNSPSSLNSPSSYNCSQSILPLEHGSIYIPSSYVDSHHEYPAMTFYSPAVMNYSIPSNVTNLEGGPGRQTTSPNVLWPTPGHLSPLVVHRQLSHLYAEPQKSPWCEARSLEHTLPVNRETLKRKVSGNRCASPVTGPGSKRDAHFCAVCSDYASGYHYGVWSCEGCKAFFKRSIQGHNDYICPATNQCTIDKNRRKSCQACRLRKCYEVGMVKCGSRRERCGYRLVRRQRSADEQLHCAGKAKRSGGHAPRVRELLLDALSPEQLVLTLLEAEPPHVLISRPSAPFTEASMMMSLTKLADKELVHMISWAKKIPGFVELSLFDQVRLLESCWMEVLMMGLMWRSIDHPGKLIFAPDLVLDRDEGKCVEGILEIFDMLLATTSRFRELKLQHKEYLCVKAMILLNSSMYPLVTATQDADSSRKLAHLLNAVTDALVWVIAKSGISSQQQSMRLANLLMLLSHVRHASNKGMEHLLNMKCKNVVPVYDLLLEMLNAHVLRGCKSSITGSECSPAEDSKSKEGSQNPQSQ

NC(N)=NCCC[C@H](N)C(=O)O
inactive: activity change, negative = cytotoxicity [1] 2.44% [at 8.39 µM] | activity change, negative = inhibition [2] 4.47% [at 8.39 µM] | PLD induction [3] -2.12% [at 7.66 µM] | activity change, negative = inhibition [4] 1.7% [at 8.39 µM] | viability change, negative = cytotoxic [5] -3.86% [at 8.39 µM] | viability change, negative = cytotoxic [6] 1.21% [at 8.39 µM] | activity change [7] -0.124% [at 8.39 µM] | activity change, negative = inhibition [8] 18.9% [at 8.39 µM] | activation [9] -0.985% [at 8.39 µM] | activity, negative = inhibition [10] 14.4% [at 8.39 µM] | activity change, negative = cytotoxicity [11] 2.11% [at 8.39 µM] | activity change, negative = cytotoxicity [12] 6.72% [at 8.39 µM] | activity change, negative = cytotoxicity [13] 6.28% [at 8.39 µM] | activation [14] -0.001% [at 8.39 µM] | cAMP activity change [15] -11% [at 8.39 µM, hits give high values]

O=C1CCCCCCCCCCCC(=O)OCCO1
inactive: Potency [1] | Potency [16] | Potency [2] | Potency [4] | Potency [17] | Potency [5] | Potency [6] | outcome [7] | Potency [8] | Potency [9] | Potency [10] | Potency [11] | Potency [12] | Potency [18] | Potency [13] | Potency [14] | Potency [15]

O=C(O)CNCC(=O)O
inactive: activity change, negative = cytotoxicity [1] 0.833% [at 8.39 µM] | activity, negative = inhibition [16] -3.67% [at 8.39 µM] | activity change, negative = inhibition [2] -6.61% [at 8.39 µM] | activity change, negative = inhibition [4] 10.7% [at 8.39 µM] | activity change, negative = cytotoxicity [17] -5.53% [at 8.39 µM] | viability change, negative = cytotoxic [5] 1.7% [at 8.39 µM] | viability change, negative = cytotoxic [6] 3.32% [at 8.39 µM] | activity change [7] 0.375% [at 8.39 µM] | activity change, negative = inhibition [8] 8.21% [at 8.39 µM] | activation [9] 0.711% [at 8.39 µM] | activity, negative = inhibition [10] 5.13% [at 8.39 µM] | activity change, negative = cytotoxicity [12] 12.4% [at 8.39 µM] | activation [18] 3.52% [at 8.39 µM] | activity change, negative = cytotoxicity [13] -2.7% [at 8.39 µM] | activation [14] -1.55% [at 8.39 µM] | cAMP activity change [15] 0.505% [at 8.39 µM, hits give high values] | activity change, negative = inhibition [19] -1.17% [at 8.39 µM]

Cc1cc(C(=O)O)ccc1[N+](=O)[O-]
inactive: Potency [1] | Potency [2] | Potency [4] | Potency [17] | Potency [5] | Potency [6] | outcome [7] | Potency [8] | Potency [9] | Potency [10] | Potency [11] | Potency [12] | Potency [13] | Potency [14] | Potency [15] | Potency [19]

COc1cc(Cl)c(OC)cc1N
inactive: Potency [1] | Potency [20] | Potency [17] | Potency [6] | outcome [7] | Potency [8] | Potency [9] | Potency [10] | Potency [11] | Potency [12] | Potency [13]

O=C(NCC1CN(c2ccc(N3CCOCC3=O)cc2)C(=O)O1)c1ccc(Cl)s1 (stereo not given)
inactive: Potency [1] | Potency [20] | Potency [17] | Potency [5] | Potency [6] | outcome [7] | Potency [8] | Potency [9] | Potency [10] | Potency [11] | Potency [14] | Potency [19]

NCc1ccccc1Sc1ccccc1CO
inactive: Potency [1] | Potency [16] | Potency [2] | Potency [3] | Potency [4] | Potency [6] | outcome [7] | Potency [8] | Potency [9] | Potency [10] | Potency [11] | Potency [12] | Potency [18] | Potency [13] | Potency [14] | Potency [15] | Potency [19]
